This is one part of a sample in which hits are shown more often than they occur.
CBX7 inh: inhibitors of human CBX7 binding to H3K27me3 peptide; 66,000 tested, 1.1% active; O95931; normalised signal (fraction of DMSO) (test concentration not listed); AlphaScreen His6-CBX7 / biotin-H3K27me3 peptide binding; stronger effect = lower value; in the data active means normalised signal below about 0.5
Target sequence (O95931 whole entry, looked up): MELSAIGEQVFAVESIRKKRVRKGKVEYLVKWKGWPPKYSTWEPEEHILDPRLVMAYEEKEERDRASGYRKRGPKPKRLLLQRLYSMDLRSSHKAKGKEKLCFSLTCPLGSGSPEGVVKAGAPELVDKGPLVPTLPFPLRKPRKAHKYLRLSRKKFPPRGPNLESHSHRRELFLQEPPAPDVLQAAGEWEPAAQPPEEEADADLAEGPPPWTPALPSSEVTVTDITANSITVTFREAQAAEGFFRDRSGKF
Numbers stand for hits; – = inactive; ! = not active in a repeat.

SMILES	CBX7 inh
Cc1c(Cl)cccc1N1CC(c2nc3ccccc3n2CC(C)C)CC1=O (centres undefined)	–
Cn1c(C(=O)N2CCCc3ccccc32)cc2sc(Cl)cc21	–
CCc1ccc(NC(=O)Cn2c(C(=O)OC)cc3ccsc32)cc1	–
O=C(Nc1nnc(-c2ccccc2)o1)c1ccc(Cl)c(Cl)c1	–
O=C(O)COc1ccc2c(=O)c(-c3ccc4c(c3)OCCO4)coc2c1	–
COc1cccc(C2=NOC(C(=O)NCc3ccc(F)cc3)C2)c1OC (centres undefined)	–
COC(=O)c1c[nH]n2c(NC3CCCCC3)c(-c3cccc(Br)c3)nc12	–
Cc1ccc(Cn2cc(CCC(=O)NCc3ccccc3)c3ccccc32)cc1	–
COc1cccc(OCC(O)CN2CCOCC2)c1 (centres undefined)	–
COc1ccc(CCC(=O)Nc2ccc(-c3noc(/C=C/c4ccccc4)n3)cc2)cc1	–
COc1ccc(C(NC(=O)CCc2ccccc2)c2ccc3cccnc3c2O)cc1 (centres undefined)	0.082
c1ccc(-c2nc(-c3cccnc3)[nH]c2-c2ccccc2)cc1	0.308!
CC1CCN(Cc2cc(Cn3ccnc3)c3cccnc3c2O)CC1	0.00606
CCCC(=O)NC(c1cccs1)c1cc(Cl)c2cccnc2c1O (centres undefined)	0.27
CSc1nc2cc(Oc3ccc(Br)c4ccccc34)c(Cl)cc2[nH]1	–
CCN(CCCNC(=O)c1cn(C)c(=O)c2c1c1ccccc1n2C)c1cccc(C)c1	–
Fc1ccc(Cn2c(COc3ccc(Cl)cc3)nc3ccccc32)cc1	–
COc1ccc(-c2cc(C(=O)Nc3cc(OC)c(Cl)cc3OC)no2)cc1	–
CCCOc1cccc(-c2cc(C(=O)O)c3ccccc3n2)c1	–
COCc1nnc(NC(=O)c2ccc(S(=O)(=O)N(C)Cc3ccccc3)cc2)o1	–
CC1CCN(C(=O)c2cnc(Nc3ccc(F)cc3)c3ccccc23)CC1	–
COCc1nnc(NC(=O)c2ccc(S(=O)(=O)N(C)c3ccccc3)cc2)o1	–
OC1CCCc2c1[nH]c1ccc(OCc3ccccc3)cc21 (centres undefined)	0.43
Cc1ccc(NC(=O)CSc2nnc(-c3cccs3)n2-c2ccc(F)cc2)cc1	–
COc1ccc(-c2csc(Nc3ccc4c(c3)OCO4)n2)cc1F	0.476!
SMILES	CBX7 inh
Cc1ccc(Cl)c(OCC(O)Cn2cnc3cc(C)c(C)cc32)c1 (centres undefined)	–
CCOc1ccc(Nc2cc(C(=O)NCc3ccc(OC)cc3)c3ccccc3n2)cc1	–
CCOC(=O)N1CCc2c(sc(NCc3cccs3)c2C(=O)Nc2ccc(OC)cc2OC)C1	–
Cc1ccc(NC(=O)C2c3ccccc3C(=O)N3CCc4ccccc4C23)nc1 (centres undefined)	0.3
CN(C)CCNC(=O)c1cc(-c2ccncc2)nc2ccccc12	–
COc1ccc(Nc2ncc(C(=O)Nc3cnc4ccccc4c3)c3ccccc23)cc1	–
COc1ccccc1N1CCN(c2ncc(C(=O)N3CCC(C)CC3)c3ccccc23)CC1	–
COc1ccc(-c2nnc(NC(=O)c3ccc(OC)c(OC)c3)o2)cc1	0.0863
Cc1cc2cc(CCNC(=O)c3c(F)cccc3Cl)c(=O)[nH]c2cc1C	–
CC1CCN(Cc2nc(-c3ccccc3)no2)CC1	–
CN(c1ccccc1)S(=O)(=O)c1ccc(C(=O)Nc2nnc(-c3cccs3)o2)cc1	–
CC1CCN(CCCNC(=O)c2cnc(N3CCN(c4ncccn4)CC3)c3ccccc23)CC1	–
CCOC(=O)N1CCN(C(=O)CN2C(=O)CCSc3ccccc32)CC1	–
COc1cccc(Nc2nc(-c3ccc(Cl)c(Cl)c3)cs2)c1	0.44
COc1ccc(OC)c(NC(=O)CCc2c(C)nc3c(c(C)nn3-c3ccccc3)c2C)c1	–
Oc1ccc(-c2nc(-c3ccc(-c4ccccc4)cc3)c(-c3ccc(-c4ccccc4)cc3)[nH]2)cc1	–
COc1ccc(-n2cnc3cc(NCc4nc5ccccc5n4C)ccc32)cc1	0.405
COc1cc(OC)cc(-c2nc3nc(C)c(CCC(=O)Nc4ccc(OC)c(OC)c4)c(C)n3n2)c1	–
Cc1cc(C)n(-c2ccc(F)cc2)c(=O)c1C(N)=O	–
COc1ccc(-c2nc(-c3ccccc3)c(-c3cccs3)[nH]2)cc1O	–
CC(=O)NCCNC(=O)CCc1nc2sc3c(c2c(=O)[nH]1)CCCC3	–
COc1ccc(OC)c(S(=O)(=O)n2c(/C=C/c3ccccc3Cl)nc3ccccc32)c1	–
O=C(CCn1nc(-c2ccccc2)ccc1=O)NCc1ccccn1	–
CCC(=C(c1ccc(OC)cc1)c1ccc(OC)cc1)c1cn(CC(O)CN2CCOCC2)c2ccccc12 (centres undefined)	0.41
Cc1ccc2[nH]c3c(c2c1)CCCC3Nc1ccccc1 (centres undefined)	–
SMILES	CBX7 inh
CC1CCN(S(=O)(=O)c2ccc3c(c2)N(CC(=O)N2CCOCC2)C(=O)CO3)CC1	–
CCc1ccc(-c2nc(CN3CCC(C(=O)NCc4ccccc4)CC3)c(C)o2)cc1	–
Cc1cccc(-n2c(CCC(=O)O)ccc2-c2ccc(F)cc2)c1	–
CC1CCN(Cc2cc(Cl)c(O)c3ncccc23)CC1	0.00286
COc1ccc(C(=O)Nc2cccc(-c3nc4ccccc4o3)c2)cc1OC	–
CCCCOc1ccc(-c2nc3c(C(=O)OC)c[nH]n3c2NC2CCCCCC2)cc1	0.21
CCOc1ccc(NC2c3ccccc3C(=O)N2Cc2ccccc2Cl)cc1 (centres undefined)	–
CC(C)Cc1ccc(-c2csc(Nc3ccc(F)cc3)n2)cc1	–
Cc1noc(/C=C/c2cccs2)c1S(=O)(=O)N1CCC(C(=O)NC2CCCCCCC2)CC1	–
Cc1c(Cl)cccc1Nc1nc(-c2ccccn2)cs1	0.47
O=C1C2=C(Nc3ccccc3SC2c2cccs2)c2ccccc21 (centres undefined)	0.4
CCN(Cc1ccccc1)S(=O)(=O)c1ccc(C(=O)Nc2nnc(-c3cccs3)o2)cc1	–
Cc1nc(Nc2nc(-c3ccccc3)c3cc(Cl)ccc3n2)[nH]c(=O)c1Cc1ccccc1	–
CCc1ccc(NC(=O)CCc2c(C)nc3ncnn3c2C)cc1	–
COCCN(CCOC)S(=O)(=O)c1ccc(C(=O)Nc2nc(-c3ccncc3)cs2)cc1	–
Cc1cc(N2CCC(C(=O)NCc3cccnc3)CC2)n2nc(C)c(-c3ccc(Cl)cc3)c2n1	–
Fc1ccc(-c2csc(Nc3ccc4c(c3)OCO4)n2)cc1	0.385!
CCCC(=O)NC(c1ccc(C)cc1)c1cc(Cl)c2cccnc2c1O (centres undefined)	–
CCN(CC)CCNC(=O)CCN1N=C(c2ccc(OC)cc2)CCC1=O	–
O=C1NC(Cc2c[nH]c3ccccc23)C(=O)N1c1ccccc1 (centres undefined)	–
CCN(CC)S(=O)(=O)c1ccc(C(=O)Nc2nnc(C)o2)cc1	0.0844
CCOC(=O)c1cc(-c2ccc(OC)cc2)n(CCC(=O)N2CCN(Cc3ccccc3)CC2)c1C	–
COc1cccc(CNc2ccc3c(c2)ncn3C(C)(C)C)c1OC	–
CCOc1ccc(CNc2ccc3c(c2)ncn3C)cc1	–
Cc1cc(N2CCCCC2)nc2ccc(NC(=O)CCC(=O)N3CCCC(C)C3)cc12 (centres undefined)	0.48
SMILES	CBX7 inh
C=CCc1ccccc1OCC(O)CN1CCC(C)CC1 (centres undefined)	–
CCc1cccc(NS(=O)(=O)c2cnc[nH]2)c1	–
Cc1cccc(NC(=O)CN2C(=O)CC(c3ccccc3)Sc3ccccc32)c1C (centres undefined)	–
COc1ccc(-c2csc(Nc3ccccc3OC)n2)cc1F	–
CCc1nnc(NC(=O)c2ccc(S(=O)(=O)N3CCCCC3CC)cc2)o1 (centres undefined)	–
CCCCN(CCCC)S(=O)(=O)c1ccc(C(=O)Nc2nc3c(s2)COc2ccccc2-3)cc1	–

Compound activity as filed in PubChem.
